High-throughput results (PubChem)
GAA glycogen: GAA glycogen-cleavage inhibition or activation; P10253; hit rate 0.38% among 300,000; Potency, µM (doses to about 76.4 µM), for inactives: at the top dose activity change, negative = inhibition, actives largely listed as inhibitors; recombinant GAA, glycogen substrate, Amplex Red glucose oxidase fluorescence; AID 2100;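 also: 0% = full enzyme reaction and -100% = no-enzyme basal signal; the screen sought inhibitors and activators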
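Natural-substrate format: glycogen cleavage by 4 nM human enzyme, glucose read by Amplex Red coupling (Ex 573, Em 610 nm). Normalized to enzyme and no-enzyme controls.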
GAA inhib: alpha-glucosidase (human) inhibition; P10253; purified human GAA, 4-MU-alpha-glucoside fluorescence; Potency, µM (doses to about 76.9 µM), inactives show at the highest dose activity change, negative = inhibition, actives largely listed as inhibitors; hit rate 0.005% among 200,000; AID 1466;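 also: plate controls were uninhibited enzyme wells for no effect and no-enzyme background for full effect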
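Human enzyme at 4 nM with 400 uM 4-methylumbelliferyl-alpha-D-pyranoside, citrate/phosphate buffer pH 5.0, 0.005% Tween-20, 20 min at room temperature. Compounds up to 77 uM. 4-MU fluorescence (Ex 365/Em 440) read after NaOH/glycine stop; AC50 from Hill fit.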
GALK inh: galactokinase (human) inhibition; P51570; Purified GALK, Kinase-Glo residual ATP luminescence; Potency, µM (doses to about 57.5 µM), inactives show at the highest dose activity change, negative = inhibition, actives largely listed as inhibitors; hit rate 0.007% among 270,000
Target sequence (P51570 whole entry, looked up): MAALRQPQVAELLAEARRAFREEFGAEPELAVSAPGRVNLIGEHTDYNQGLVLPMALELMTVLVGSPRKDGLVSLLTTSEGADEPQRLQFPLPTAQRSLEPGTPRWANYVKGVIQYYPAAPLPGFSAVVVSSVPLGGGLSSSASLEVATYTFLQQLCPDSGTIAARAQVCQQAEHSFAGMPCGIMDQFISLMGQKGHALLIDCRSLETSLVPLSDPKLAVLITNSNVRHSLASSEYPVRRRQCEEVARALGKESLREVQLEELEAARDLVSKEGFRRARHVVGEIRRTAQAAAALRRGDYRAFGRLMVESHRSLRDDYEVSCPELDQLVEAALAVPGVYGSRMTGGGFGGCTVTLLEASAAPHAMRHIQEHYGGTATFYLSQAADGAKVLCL
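Human GALK (5 nM) with 35 uM ATP and 100 uM galactose in 20 mM HEPES pH 8.0, 5 mM MgCl2, 60 mM NaCl, 1 mM DTT, 0.01% BSA. After 1 h at room temperature, leftover ATP was read by Kinase-Glo Plus luminescence.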
PKM2 activator: increases activity of human pyruvate kinase M2 | Potency, µM (top dose mostly 57.5 µM), inactives show top-dose activation, actives largely listed as activators | AID 1631 | hit rate 0.34% among 260,000 | P14618 | purified PKM2, Kinase-Glo ATP luminescence, activation; response scale: 0% is enzyme alone, no compound; also: nearly all actives have a fitted effect of over 55% in size
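hPK-M2, >95% pure; 0.1 mM ADP / 0.5 mM PEP final; imidazole pH7.2 buffer w/ 7 mM MgCl2, 50 mM KCl; 1 h RT; Kinase-Glo lum. Intermediate enzyme activity for dual inhibitor/activator qHTS.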
GAA spleen mod: lysosomal alpha-glucosidase (human) modulation | Potency, µM (highest dose often 79.9 µM), inactives show at the top dose activity change, negative = inhibition, usual class: inhibitors | human spleen homogenate, 4-MU-alpha-glucoside fluorescence | hit rate 0.006% among 240,000 | AID 2112;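 also: 0% = enzyme with vehicle and -100% = no enzyme basal signal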
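Human spleen homogenate (1 ug) with 4-methylumbelliferyl-alpha-D-glucopyranoside (1 mM final) in 50 mM citrate/phosphate pH 5.0, 0.01% Tween-20; 40 min at 37 C. Stopped at pH 10; 4-MU fluorescence Ex 365/Em 440 nm; AC50 by Hill fit.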
An asterisk follows results filed as active; ? = inconclusive; . = not tested or not shown; [ ] = dose if it differs, or a comment. A selection: hits, their analogues and other compounds. The true share with any hit is near 0.63%. Calls follow the shape of the dose curve; as a rule, active = well fitted curve in the direction sought with a large enough effect; inconclusive = small, poorly fitted or top-dose-only effect, or another doubt; inactive = no such curve, though single readings can be large; an effect the other way counts as inactive or inconclusive. Unless noted, % is scaled to controls: 0 for no effect and ±100 for the full control effect; potency is read from the fitted curve at half-maximal effect.

SMILES | GAA glycogen | GAA inhib | GALK inh | PKM2 activator | GAA spleen mod
O=C1c2oc3ccc(Br)cc3c(=O)c2C(c2cccnc2)N1Cc1ccco1 (centres undefined) | 12% | -8% | 0% | 0% | -2%
COc1cc(/C=C2\NC(=S)N(C)C2=O)ccc1O | 10µM* | ? | 9% | 1% | 10%
COc1ccc2[nH]c(=O)c(CN(C(=O)c3cccc(Cl)c3)c3ccccc3OC)cc2c1 | -6%[76.3 µM] | . | . | . | .
CCc1ccc(NC(=O)Cn2c(=O)n(CC3CCCO3)c(=O)c3cc(OC)c(OC)cc32)cc1 (centres undefined) | -1%[76.3 µM] | . | . | . | .
CCOc1cc2c3c(c1)C1(OCCO1)C(=O)N3C(C)(C)CC2C (centres undefined) | -4% | -6% | -2% | -11% | 0%
CCCCCCC(=O)N(O)C1CC(=O)N(c2ccc(Br)cc2)C1=O (centres undefined) | 5% | 12% | -3% | 5% | -7%
c1ccc(OCc2nn3c(Cn4cnc5ccccc54)nnc3s2)cc1 | -9% | 0% | -1% | 4.5µM* | -5%
Cc1ccc2c(CN3CCN(C(=O)c4ccc(Br)cc4)CC3)cc(=O)oc2c1 | 11%[76.3 µM] | . | . | . | .
CN1C(=O)/C(=C/c2ccc(O)c([N+](=O)[O-])c2)NC1=S | 4% | -2% | 8% | -12% | -5%
CCC1CN(C(=O)N2CCC(C(=O)O)CC2)c2cc(C)ccc2O1 (centres undefined) | -15%[76.3 µM] | . | . | . | .
COc1cc(C(=O)NNc2nc3cc4c(cc3s2)OCO4)cc(OC)c1OC | 25µM* | -5%[15.4 µM] | . | -6% | 1%
O=C(c1ccc(S(=O)(=O)NCc2ccco2)cc1)N1CCN(Cc2ccccc2)CC1 | 8% | 0% | -1% | 7.9µM* | -13%
Cc1nc(C(=O)N2CCc3c([nH]c4ccccc34)C2c2ccccn2)cs1 (centres undefined) | 16µM* | ? | -1% | 5% | -8%
C/C=C\C=C\C(=O)N1CC2(CC(c3cccc(NC(=O)CC)c3)=NO2)C[C@H]1C(N)=O (some centres undefined) | -10% | . | 3% | 7.9µM* | 5%
Cc1cccc2cc(C(c3nnnn3C(C)(C)C)N3CCN(C(=O)c4ccco4)CC3)c(=O)[nH]c12 (centres undefined) | 0% | 3% | -2% | 30% | 3%
O=C(O)c1cccc(-c2ccc(/C=N/Nc3nn[nH]n3)o2)c1 | 1.8µM* | -8% | 6% | -8% | -8%
Cn1c(=O)oc2cc(S(=O)(=O)Nc3cccc(F)c3)ccc21 | -3% | 0% | 0% | 13µM* | -8%
Cn1ncc(SCc2ccccc2)c(Cl)c1=O | -2% | ? | 1% | 18µM* | -11%
O=C(O)c1ccccc1NS(=O)(=O)c1cccc(-n2sc3ccccc3c2=O)c1 | -7% | . | -1% | 2.5µM* | .
O=c1oc2ccccc2c2oc3cc(O)c(O)cc3c12 | 28µM* | . | -1% | ? | 0%
CCc1ccc(NC(=S)Nc2cc(OC)c(NC(=O)C(C)C)cc2OC)cc1 | 12µM* | 2% | 4% | 0% | 2%
c1ccc(-c2nn3c(Cn4nnc5ccccc54)nnc3s2)cc1 | 2% | 2% | 2% | -5% | -3%
CC(=O)Oc1ccc(-c2csnn2)cc1 | -8% | 1% | 3% | 1% | 9%
Cc1ccc2c(c1)-c1nc(-c3ccc4c(c3)NC(=O)CO4)cc(-c3ccc(F)cc3)c1CO2 | 13%[76.3 µM] | . | . | . | .
O=C(Cn1ncc2c3ccccc3n(Cc3ccccc3F)c2c1=O)N1CCCCCC1 | -10%[76.3 µM] | . | . | . | .
SMILES | GAA glycogen | GAA inhib | GALK inh | PKM2 activator | GAA spleen mod
Cc1cc(=O)n2c3c(sc2n1)C(=O)N(Cc1ccccc1)C3=O | -6% | -2% | -3% | 28µM* | -7%
Cc1ccc(NC(=O)CN2C(=O)CCc3ccccc32)cc1C | 9%[76.3 µM] | . | . | . | .
COc1ccc(CN2C(=O)C(NC(=O)c3ccccc3C)(C(F)(F)F)N=C2c2ccccc2)cc1 (centres undefined) | -13%[76.3 µM] | . | . | . | .
COc1cc(/C=C2/NC(=O)N(Cc3ccccc3F)C2=O)ccc1Oc1ccc([N+](=O)[O-])cn1 | -2% | 0% | 2% | 0% | -2%
COC(=O)COc1ccc(Oc2nc(NC(C)(C)C)nc(N(C)C)n2)nn1 | 11%[76.3 µM] | . | . | . | .
CC(C)c1cc(C(=O)NC(C)c2ccccc2)no1 (centres undefined) | 3%[76.3 µM] | . | . | . | .
COc1ccc(CNC(=O)N2CCN(S(=O)(=O)c3ccc(C)cc3C)CC2)cc1 | 1% | . | 7% | 4.5µM* | .
COc1cc(-c2cc(OC)c3c(C)oc(C)c3c(=O)c2)ccc1OC(=O)c1ccccc1C | -4%[76.3 µM] | . | . | . | .
O=C(COc1ccc(-c2nnco2)cc1)N1CCN(S(=O)(=O)c2ccc3ccccc3c2)CC1 | -19% | ? | 0% | 7.1µM* | -12%
Cc1cccn2c(=O)c(C=O)c(N3CCCCCC3)nc12 | -2% | -3% | -3% | 7% | -10%
Oc1ccccc1/C=N/Nc1cccc2cccnc12 | 7.9µM* | -11% | -1% | -15% | -12%
O=C(CNS(=O)(=O)c1cccs1)N1CCN(c2ccccn2)CC1 | -3% | 5% | -2% | 22µM* | -11%
N#Cc1ccc(-c2csc(NNC(=O)c3ccccc3)n2)cc1 | 28µM* | -8% | 0% | -8% | -3%
CCOc1ccc(NC(=O)C2CCCN(c3nn4cc(-c5ccc(OC)cc5)nc4s3)C2)cc1 (centres undefined) | -10%[76.3 µM] | . | . | . | .
Cc1cc(NC(=O)CSc2nc3c(cc2C#N)CCC3)no1 | 2% | . | -1% | 2.5µM* | .
O=[N+]([O-])c1cc(S(=O)(=O)N2CCCC2)ccc1NCCc1ccccc1 | 0% | 0% | -3% | 3.2µM* | 8%
CC(C)Nc1nc(NC(C)C)nc(N(C)C(N)=O)n1 | 4% | 8% | -3% | -3% | -3%
COc1ccc(S(=O)(=O)N2CCN(C(=O)COc3ccccc3)CC2)cc1 | -2% | -13% | -2% | 14µM* | -4%
Nc1c(N)c2ccccc2oc1=O | 7.1µM* | -13% | 0% | -14% | -5%
Cc1ccc(NS(=O)(=O)c2ccc3c(c2)oc(=O)n3C)cc1C | 1% | . | -2% | . | .
C/C(CCc1oc2ccccc2c1-c1ccc(C)o1)=N/O | -2% | -30% | 2% | 25% | 3%
COc1cc(OC)cc(C(=O)NNc2nc3cc4c(cc3s2)OCO4)c1 | ? | -2%[15.4 µM] | . | -2% | -2%
O=[N+]([O-])c1cc(C(F)(F)F)ccc1NCCc1c[nH]c2ccccc12 | -13% | ? | -4% | ? | 8%
CC(=O)Nc1ccccc1NS(=O)(=O)c1ccccc1[N+](=O)[O-] | 3% | -7% | 1% | 40µM* | -4%
Cc1nc(COC(=O)c2ccc(S(=O)(=O)N3CCCC3)cc2)cs1 | 6% | -17% | 0% | 28µM* | -4%
Cc1cccc(C)c1NC(=O)CSc1nnc(-c2ccco2)c(-c2ccco2)n1 | 6% | ? | -1% | 11µM* | -11%
Fc1ccc(Nc2ncnc3onc(-c4cccc(Cl)c4)c23)c(F)c1 | 10%[76.3 µM] | . | . | . | .
CCOc1ccc(NC(=O)CC2SC(=O)N(c3ccccc3)C2=O)cc1 (centres undefined) | 20µM* | -6% | 3% | 13% | -3%
CCn1cc(S(=O)(=O)c2cc(C)cc(C)c2)c(=O)c2cc(F)c(N3CCN(c4ccccc4)CC3)cc21 | 14%[76.3 µM] | . | . | . | .
